# Source: PubChem BioAssay (NCI)
# Compounds without any hit were thinned out: in the full panel of roughly 79,000, 15% have a hit. Active and inactive are the calls of the source. No stated cut-off is given here; in the data, active means growth inhibition above about 70%; inactive means the rest.
# Key:
# [1] = NCI Yeast Anticancer Drug Screen. Data for the rad50 strain (AID 155);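 further: 0% = growth of vehicle-only cultures of the same strain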; conditions: S. cerevisiae rad50 strain growth inhibition, active compounds read high
# In short: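 Readout: growth inhibition relative to vehicle-treated cultures. Compound exposure was carried out in a genetically defined yeast strain deficient in DNA damage repair.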
# [2] = NCI Yeast Anticancer Drug Screen. Data for the mec2-1 strain (AID 157); conditions: S. cerevisiae mec2-1 strain, active compounds read high
# In short: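 Strain: mec2-1 (DNA repair/cell cycle alteration). Compound exposure, then growth measured; inhibition expressed relative to vehicle.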
# [3] = NCI Yeast Anticancer Drug Screen. Data for the sgs1 mgt1 strain (AID 161);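 further: 0% = growth of cultures given vehicle only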; conditions: S. cerevisiae sgs1 mgt1 strain, active compounds read high
# In short: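 Mutant yeast exposed to compound; growth scored against vehicle-only wells.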
# [4] = NCI Yeast Anticancer Drug Screen. Data for the cln2 rad14 strain (AID 165);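 further: 0% = growth equal to vehicle treated cultures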; conditions: S. cerevisiae cln2 rad14 strain, active compounds read high
# In short: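 Compounds are applied to the cln2 rad14 yeast strain, and growth is then compared with that of vehicle-treated cultures to give inhibition.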
# [5] = NCI Yeast Anticancer Drug Screen. Data for the bub3 strain (AID 167); conditions: S. cerevisiae bub3 mutant strain, active compounds read high
# In short: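 Readout: yeast growth inhibition, expressed relative to vehicle-only wells. The test organism is a mutant strain from a panel with lesions in DNA repair or checkpoint genes.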
# [6] = NCI Yeast Anticancer Drug Screen. Data for the mlh1 rad18 strain (AID 175); conditions: S. cerevisiae mlh1 rad18 strain growth inhibition, active compounds read high
# In short: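 Read-out is yeast growth inhibition, calculated against vehicle-only controls. The compound was applied to a strain engineered with DNA damage repair alterations.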
# [7] = at 5.0 µM (retest, dose inferred, filed as 0.5)
# [8] = at 50.0 µM (retest, dose inferred, filed as 5.0)
Structure (SMILES),"growth inhibition [1, 7]","growth inhibition [1, 8]",growth inhibition ([1]; at 50.0 µM),"growth inhibition [2, 7]","growth inhibition [2, 8]",growth inhibition ([2]; at 50.0 µM),"growth inhibition [3, 7]","growth inhibition [3, 8]",growth inhibition ([3]; at 50.0 µM),"growth inhibition [4, 7]","growth inhibition [4, 8]",growth inhibition ([4]; at 50.0 µM),"growth inhibition [5, 7]","growth inhibition [5, 8]",growth inhibition ([5]; at 50.0 µM),"growth inhibition [6, 7]","growth inhibition [6, 8]",growth inhibition ([6]; at 50.0 µM)
CC1(C)OCC(COC(c2ccccc2)(c2ccccc2)c2ccccc2)O1 (configuration not stated),-7% (inactive),14% (inactive),21.1% (inactive),-6% (inactive),12% (inactive),4.65% (inactive),-9% (inactive),2% (inactive),-0.5% (inactive),-4% (inactive),16% (inactive),-33% (inactive),-2% (inactive),63% (inactive),40.2% (inactive),-5% (inactive),28% (inactive),43.6% (inactive)
O/N=C1\c2ccccc2-c2ccc(F)cc21,20% (inactive),90% (active),95% (active),7% (inactive),73% (active),84.2% (active),13% (inactive),87% (active),91.6% (active),5% (inactive),71% (active),63% (inactive),1% (inactive),77% (active),91.1% (active),13% (inactive),78% (active),93.8% (active)
Cc1nnc(N/N=C/c2ccc([N+](=O)[O-])o2)[nH]c1=O,-5% (inactive),36% (inactive),59.1% (inactive),6% (inactive),68% (inactive),65.2% (inactive),-2% (inactive),75% (active),47.5% (inactive),6% (inactive),42% (inactive),85.2% (active),-9% (inactive),62% (inactive),81% (active),8% (inactive),80% (active),71% (active)
Oc1ccc(Cl)cc1C(c1cc(Cl)ccc1O)C(Cl)(Cl)Cl,99% (active),99% (active),99.5% (active),99% (active),99% (active),99.6% (active),100% (active),100% (active),99.4% (active),99% (active),99% (active),99.1% (active),100% (active),99% (active),99.5% (active),,,
C1=C(c2ccccc2)c2ccccc2C1,0% (inactive),29% (inactive),75.2% (active),-23% (inactive),17% (inactive),63.4% (inactive),-13% (inactive),12% (inactive),48% (inactive),23% (inactive),19% (inactive),50% (inactive),-12% (inactive),18% (inactive),58.9% (inactive),5% (inactive),57% (inactive),49.9% (inactive)
N#C/C(=N\Nc1ccc(Cl)cc1)C(=O)C1CC1,59% (inactive),62% (inactive),86.4% (active),41% (inactive),46% (inactive),77.5% (active),58% (inactive),70% (active),85.7% (active),55% (inactive),55% (inactive),85.5% (active),51% (inactive),78% (active),77.4% (active),,,
O=C(Cc1ccccc1)C(F)(F)F,10% (inactive),70% (active),-8.45% (inactive),3% (inactive),15% (inactive),1.95% (inactive),4% (inactive),20% (inactive),42.2% (inactive),4% (inactive),2% (inactive),-15.6% (inactive),2% (inactive),19% (inactive),-7.95% (inactive),0% (inactive),18% (inactive),58.8% (inactive)
CC(=O)Nc1ccc(C(=O)CCl)cc1,98% (active),98% (active),76.3% (active),96% (active),99% (active),51.7% (inactive),98% (active),99% (active),99% (active),87% (active),93% (active),51.6% (inactive),99% (active),99% (active),7.6% (inactive),98% (active),99% (active),94.7% (active)
CCCCCCCCCCCC1=NCCCN1CCCC,10% (inactive),99% (active),88.3% (active),0% (inactive),99% (active),99.2% (active),26% (inactive),100% (active),84.3% (active),4% (inactive),99% (active),72% (active),22% (inactive),100% (active),98.7% (active),,,
NC1=C(Br)C(=O)c2ncccc2C1=O,56% (inactive),94% (active),87.7% (active),19% (inactive),86% (active),91.5% (active),34% (inactive),93% (active),91.5% (active),18% (inactive),90% (active),90% (active),9% (inactive),83% (active),90.3% (active),50% (inactive),95% (active),
CC1(O)CCCCCC1,-13% (inactive),74% (active),85% (active),-29% (inactive),58% (inactive),69.7% (inactive),-7% (inactive),54% (inactive),88.2% (active),28% (inactive),68% (inactive),77.7% (active),3% (inactive),74% (active),84.2% (active),16% (inactive),91% (active),71.1% (active)
Cc1oc2c(C)c3oc(=O)cc(C)c3cc2c1CCl,27% (inactive),94% (active),54.4% (inactive),32% (inactive),97% (active),75.5% (active),27% (inactive),95% (active),87% (active),19% (inactive),89% (active),67.5% (inactive),41% (inactive),97% (active),84.1% (active),47% (inactive),96% (active),90.7% (active)
Nc1ccc(-c2ccc(N)c(S(=O)(=O)O)c2)cc1S(=O)(=O)O,4% (inactive),2% (inactive),-11.9% (inactive),4% (inactive),12% (inactive),-9% (inactive),5% (inactive),3% (inactive),7.85% (inactive),,,,,,,,,
O=C1C=CC(=O)N1c1ccc(O)cc1,15% (inactive),94% (active),96.3% (active),23% (inactive),98% (active),98.4% (active),18% (inactive),86% (active),94.1% (active),-1% (inactive),98% (active),98.3% (active),4% (inactive),97% (active),96.8% (active),11% (inactive),98% (active),91.8% (active)
N#CC(=C1SCS1)[N+](=O)[O-],91% (active),99% (active),91.1% (active),98% (active),100% (active),92.4% (active),98% (active),100% (active),92% (active),31% (inactive),99% (active),92.2% (active),95% (active),99% (active),89.9% (active),,,
CC(CSc1n[nH]c(=S)s1)c1ccccc1 (configuration not stated),7% (inactive),93% (active),97.1% (active),11% (inactive),96% (active),95.8% (active),14% (inactive),96% (active),95.8% (active),1% (inactive),93% (active),95.2% (active),23% (inactive),94% (active),96.3% (active),12% (inactive),94% (active),95.1% (active)
CCCCCCC1N=C(N)N=C(N)N1c1cccc(Cl)c1 (configuration not stated),17% (inactive),61% (inactive),-25.1% (inactive),10% (inactive),56% (inactive),48.8% (inactive),8% (inactive),55% (inactive),46.4% (inactive),1% (inactive),24% (inactive),-53.5% (inactive),34% (inactive),81% (active),52.9% (inactive),7% (inactive),98% (active),89.6% (active)
OC(c1cc(-c2ccc(C(F)(F)F)cc2)nc(C(F)(F)F)c1)C1CCCCN1 (configuration not stated),23% (inactive),39% (inactive),56.1% (inactive),24% (inactive),35% (inactive),76.2% (active),33% (inactive),60% (inactive),45.5% (inactive),31% (inactive),7% (inactive),25.7% (inactive),11% (inactive),36% (inactive),33.5% (inactive),34% (inactive),65% (inactive),
O=C1CSC(=S)N1Cc1cccnc1,1% (inactive),19% (inactive),45.4% (inactive),4% (inactive),47% (inactive),34% (inactive),6% (inactive),24% (inactive),42.9% (inactive),32% (inactive),33% (inactive),1.95% (inactive),-22% (inactive),48% (inactive),61.8% (inactive),-4% (inactive),72% (active),54.9% (inactive)
O=C(Cc1nc2cc(Cl)c(Cl)cc2nc1CC(=O)c1ccccc1)c1ccccc1,-7% (inactive),93% (active),96.4% (active),-9% (inactive),76% (active),96.8% (active),-9% (inactive),84% (active),96.8% (active),7% (inactive),74% (active),94.8% (active),-4% (inactive),90% (active),96.5% (active),-9% (inactive),93% (active),96% (active)
